Experimental findings from PubChem BioAssay (NCATS) are described below.

The target in experiment [1] is Cytochrome P450 1A2 (Homo sapiens) (UniProt P05177). The experiment is described as follows: p450-cyp1a2 (AID 410; calls by dose curve). Summed up:
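O-Demethylation of luciferin 6' methyl ether by human CYP1A2 is monitored as luciferase luminescence. Substrate sits at Km (100uM); enzyme is 20nM. Values are scaled to 57 uM furafylline as maximal inhibition.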

The nature of experiment [2]: NFAT Signaling Pathway (AID 444; active = well fitted curve in either direction with a large enough effect, not every such curve was filed as active;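 also: carbachol stimulus at about its EC50 of 1 µM final; % is scaled to controls: 0 for no effect and ±100 for the full control effect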). The note with it: Jurkat NFAT-bla M1, carbachol, beta-lactamase ratio, 5 h; at 7.69 µM (top of the series) unless noted. Summed up: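 Jurkat cells carrying an NFAT-driven β-lactamase reporter and co-transfected muscarinic M1 receptor were treated with compound plus carbachol (1 uM final, an EC50 level) for 5 h at 37 °C. CCF4 loading followed for 1 h at RT; 460/530 nm ratio gave %activity.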

Experiment [3] has as its target Glucocorticoid receptor (Homo sapiens) (UniProt P04150). The experiment is described as follows: GR-EFC Redistribution (AID 451; calls by dose curve; also: potency is read from the fitted curve at half-maximal effect). The note with it: CHO-K1 GR-EFC translocation, beta-gal luminescence, 2 h. In short, it runs like this:
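CHO-K1 cells stably expressing nuclear-localized β-gal enzyme acceptor and GR fused C-terminally to the enzyme donor fragment; ligand-driven nuclear translocation restores β-gal by complementation. Compounds titrated up to 46 uM final, 2 h at 37 °C; luminescence read.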

Experiment [4] deals with Mitogen-activated protein kinase 10 (Mus musculus) (UniProt Q61831). Description: JNK3 AlphaScreen Assay (AID 530; active = well fitted curve in either direction with a large enough effect, not every such curve was filed as active;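 also: kinase came from lysate of stimulated human HepG2 cells; signal reports phosphorylation of biotinylated GST-cJun 1-79 at Ser73 with 10 µM ATP; % is scaled to controls: 0 for no effect and ±100 for the full control effect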). In short, it runs like this:
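Phosphorylation of biotinylated GST-cJun(1-79) at Ser73 is measured by AlphaScreen proximity luminescence. Enzyme is JNK3 in HepG2 lysates activated with interleukin-1beta and tumor necrosis factor alpha; ATP is 10 uM final.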
On the technique in general: In Alpha technology, singlet oxygen from a donor bead excites a nearby acceptor bead.

Experiment [5] concerns the target 3',5'-cyclic-AMP phosphodiesterase 4B (Homo sapiens) (UniProt Q07343). Description: qHTS Assay for Inhibitors of PDE-IV (AID 607; active = well fitted activation curve with a large enough effect in the main read-out, with a control signal flat, not every such curve was filed as active; also: % of control where 0% means no effect). Summed up: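 Cell-based read-out of cAMP via a modified cyclic nucleotide-gated channel and membrane potential dye (535/590 nm) in HEK293 cells expressing PDE4 endogenously. Compounds tested up to 22.9 uM final; 100 uM RO 20-1724 reference.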
Background: qHTS replaces the single test concentration by a dilution series.

Experiment [6] concerns the target Guanine nucleotide-binding protein G(i) subunit alpha-1 (Homo sapiens) (UniProt P63096). The experiment is described as follows: qHTS Assay for Inhibitors of RGS12 GoLoco Motif Activity (Green Fluorophore) (AID 879).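 Also: 0% = labeled peptide with Gαi1 and full inhibition = labeled peptide alone without protein; negative values mean loss of peptide binding seen as reduced polarization.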 Summed up:
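A drop in FITC polarization marked displacement of the FITC-tagged RGS12 GoLoco peptide (10 nM) from Gαi1 (50 nM). Compounds were incubated 10 min at room temperature in Tris pH 7.5 buffer containing 150 mM NaCl, 0.1 mM GDP and 0.05% NP40; unlabeled peptide titration served as control.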

The target in experiment [7] is Cytochrome P450 3A4 (Homo sapiens) (UniProt P08684). Description: qHTS Assay for Activators of Cytochrome P450 3A4 (AID 885). Also: nearly all actives have a fitted effect of over 65% in size. Summed up: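 Luminescent readout of luciferin formed from 25 uM Luciferin-PPXE (KM level) by 20 nM CYP3A4 in 200 mM KPO4, with 60 min NADPH-driven reaction at room temperature after 10 min compound exposure. Ketoconazole (57 uM) defined 100% inhibition.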

In experiment [8] the target is Cytochrome P450 2D6 (Homo sapiens) (UniProt P10635). Description: qHTS Assay for Inhibitors and Substrates of Cytochrome P450 2D6 (AID 891). Also: potency is read from the fitted curve at half-maximal effect; nearly all actives have a fitted effect of over 60% in size. In short, it runs like this:
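Luminescent read-out of luciferin formed by 5 nM human CYP2D6 demethylating 30 uM Luciferin-ME EGE (Km level) over 60 min at room temperature after NADPH regeneration addition. Data normalized to full inhibition by 1.43 uM quinidine.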

Experiment [9] in a line: qHTS Assay for Identification of Small Molecule Antagonists for Thrombopoietin (TPO) Signaling Pathway (AID 918). Also: potency is read from the fitted curve at half-maximal effect; nearly all actives have a fitted effect of over 60% in size. The note with it: TPO-dependent cell signaling reporter, antagonist mode. Summed up: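 Inhibitors of TPO signaling are sought by stimulating IL-3-starved murine Ba/F3 cells (human TPO receptor, Glycoprotein IIb-driven luciferase) with TPO at its EC50 of 26 pM alongside compound. After 24 hrs at 37 C, reporter luminescence is measured.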

Experiment [10] addresses Muscarinic acetylcholine receptor M1 (Rattus norvegicus) (UniProt P08482). Description: qHTS Assay for Antagonists of Acetylcholine Muscarinic M1 Receptor: Measurement of IP-One Response (AID 944). Also: potency is read from the fitted curve at half-maximal effect; nearly all actives have a fitted effect of over 75% in size. In short, it runs like this:
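Antagonist mode with rat M1 receptor transfected into CHO cells. Compound is added first for 10 min, carbachol at its EC80 follows for 30 min, and lysis reagents then allow TR-FRET detection of accumulated IP1.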

Experiment [11] concerns the target Pyruvate kinase (Leishmania mexicana) (UniProt Q27686). Description: qHTS Validation Assay for Inhibitors of Leishmania Mexicana Pyruvate Kinase (AID 945).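 Also: 0% = DMSO only neutral control wells.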 In short, it runs like this:
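Compounds are tested as eight-point concentration series. Reactions contain 0.2 nM LmPYK E451W, 0.5 mM PEP, 0.1 mM ADP, 7 mM MgCl2 and 50 mM KCl at pH 7.2, run 1 h at room temperature, then read by PKLight luminescence.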

For experiment [12], the target named is Pyruvate kinase PKM (Homo sapiens) (UniProt P14618). Description: qHTS Assay for Activators of Human Muscle Pyruvate Kinase (AID 954; active = well fitted curve in the direction sought with a large enough effect, not every such curve was filed as active;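 also: 0% = uninhibited enzyme and -100% = no enzyme or full thiadiazolimine inhibition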). In short, it runs like this: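 ATP production by PKM2 detected via luciferase luminescence after 1 h room-temperature reaction (0.1 nM enzyme, PEP at Km 0.5 mM, ADP 0.1 mM, pH 7.2 imidazole buffer). Inhibition scaled to no-enzyme control; activation referenced to 0.3 nM enzyme wells.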

In experiment [13] the target is Alpha-galactosidase A (Homo sapiens) (UniProt P06280). Description: Counterscreen for Glucocerebrosidase Inhibitors: qHTS Assay for Human alpha-Galactosidase at pH 4.5 (AID 992). Also: 0% is about no effect. Summed up:
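Fluorogenic 1536-well qHTS at pH 4.5 (citrate, Tween-20): 2 nM enzyme, 80 uM 4-MU-alpha-galactoside, 20 min room temperature, NaOH/glycine stop. Titration 0.7 nM to 77 uM, data normalized to no-enzyme and full-activity controls, Hill-fitted AC50.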
(The purpose of a counterscreen is to sort out artefacts and off-target activity.)

Experiment [14] addresses alpha-glucosidase (Oryza sativa, rice) (UniProt Q653V4). The experiment is described as follows: Counterscreen for Glucocerebrosidase Inhibitors: qHTS Assay for Rice alpha-Glucosidase at pH 5.0 (AID 997).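 Also: 0% = full activity with enzyme and -100% = basal without enzyme.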 Summed up:
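Endpoint fluorogenic assay at pH 5.0: compounds (0.7 nM to 77 uM) titrated against 4 nM rice enzyme and 400 uM 4-MU-alpha-glucoside for 20 min at room temperature; NaOH/glycine stop, read ex 365/em 440 nm, Hill-fitted AC50.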

The target of experiment [15] is DNA repair nuclease/redox regulator APEX1 (Homo sapiens) (UniProt P27695). The experiment is described as follows: qHTS Validation Assay for Inhibitors of the Human Apurinic/apyrimidinic Endonuclease 1 (APE1) (AID 1705; also: potency is read from the fitted curve at half-maximal effect). Summed up: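 Substrate: 50 nM final fluorophore/quencher THF-abasic duplex. Enzyme preincubated with compounds 15 min, RT. Progress derived from fluorescence difference, third minus first kinetic read.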

The nature of experiment [16]: Counterscreen for APE1 Inhibitors: Fluorescent Dye Displacement Validation Assay (AID 1707).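 Also: plate controls were ThO with dsDNA and no compound for no effect and ThO without dsDNA for full effect.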 Summed up:
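Counterscreen flags promiscuous DNA binders: compounds displacing ThO from duplex DNA (abasic THF site, 50 nM) reduce 540 nm emission (480 nm excitation). ThO 250 nM final; Tris-HCl pH 7.5 with NaCl, MgCl2 and Tween-20.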

Experiment [17] has as its target Endonuclease 4 (Escherichia coli (strain K12)) (UniProt P0A6C1). The experiment is described as follows: Counterscreen for APE1 Inhibitors: qHTS Validation Assay for Inhibitors of Endonuclease IV (AID 1708). Also: potency is read from the fitted curve at half-maximal effect. In short, it runs like this:
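Enzyme (2 nM) + compound, 15 min RT; add 50 nM TAMRA/BHQ-2 THF-site dsDNA; kinetic read ex525/em598, 3 reads/60 s; activity = read 3 − read 1. Buffer Tris pH 7.5, 50 mM NaCl, 2 mM MgCl2, DTT, Tween-20.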

Experiment [18] in a line: qHTS for differential inhibitors of proliferation of Plasmodium falciparum line 7G8 (AID 1815).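 Also: potency is read from the fitted curve at half-maximal effect; parasite growth measured after three days of incubation.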
Experiment [19] is described as follows: qHTS for differential inhibitors of proliferation of Plasmodium falciparum line GB4 (AID 1816).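 Also: potency is read from the fitted curve at half-maximal effect; parasite growth measured after 72 h incubation.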 The note with it: Potency: Plasmodium falciparum GB4 proliferation inhibition.
Experiment [20] is described as follows: qHTS for differential inhibitors of proliferation of Plasmodium falciparum line 3D7 (AID 1876). Also: potency is read from the fitted curve at half-maximal effect.
Experiment [21] is described as follows: qHTS for differential inhibitors of proliferation of Plasmodium falciparum line D10 (AID 1877).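 Also: potency is read from the fitted curve at half-maximal effect; parasites grown with compound for 72 h before DNA staining.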
The nature of experiment [22]: qHTS for differential inhibitors of proliferation of Plasmodium falciparum line Dd2 (AID 1882). Also: potency is read from the fitted curve at half-maximal effect; nearly all actives have a fitted effect of over 65% in size. The note with it: Potency: Plasmodium falciparum Dd2 proliferation inhibition. Summed up: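 SYBR Green DNA fluorescence (ex 485, em 535 nm) after overnight lysis quantifies parasite growth; compound exposure lasted 72 h at 37 C on infected red cells at 2.5% hematocrit, 0.3% parasitemia (final). Artemisinin 0.29 uM and vehicle wells define normalization.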

Experiment [23] in a line: qHTS for differential inhibitors of proliferation of Plasmodium falciparum line W2 (AID 1883).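 Also: potency is read from the fitted curve at half-maximal effect; parasites grown with compound for 72 h before lysis and staining.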 The note with it: Potency: Plasmodium falciparum W2 proliferation inhibition.
Experiment [24] in a line: qHTS for differential inhibitors of proliferation of Plasmodium falciparum line HB3 (AID 1886).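 Also: potency is read from the fitted curve at half-maximal effect; parasites grown with compound for 72 h before SYBR Green readout.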 Particulars: Potency: Plasmodium falciparum HB3 proliferation inhibition.
Experiment [25] deals with M-phase phosphoprotein 8 (Homo sapiens) (UniProt Q99549). Description: qHTS Validation Assay for Inhibitors for MPP8 Chromodomain Interactions with Methylated Histone Tails (AID 488949). Also: potency is read from the fitted curve at half-maximal effect; nearly all actives have a fitted effect of over 55% in size. In short, it runs like this:
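Chemiluminescent proximity assay: histidine-tag capture via nickel acceptor beads, biotin peptide via streptavidin donor beads. Protein and peptide each at 50 nM, pH 7.4, with 30 min incubations at room temperature for complex formation, compound exposure and bead binding.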

Experiment [26] addresses Transient receptor potential cation channel subfamily V member 1 (Homo sapiens) (UniProt Q8NER1). Description: HTS Assay for Compounds that Act as Enhancers of the Vanilloid Receptor 1 (AID 488979). Also: 0% is about no effect. In short, it runs like this: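 TRPV1-expressing cells loaded with Fluo-8 calcium dye; compounds added and calcium influx read kinetically for 3 min (agonist phase), then capsaicin at EC20 added and read 2 min more for enhancement. Fluorescence ex 480/em 520 nm.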

Experiment [27] concerns the target Thyrotropin-releasing hormone receptor (Homo sapiens) (UniProt P34981). Description: qHTS for Small Molecule Agonists and Allosteric Enhancers of Human TRH Receptor: Validation Screen for Agonists (AID 493127;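 active = calcium activation more than 3 SD above the typical response in the agonist read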;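 also: intracellular calcium rise by fluo-8 fluorescence before TRH EC20 addition; 0% is about no effect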). The note with it: TRH receptor agonist cell assay; at 2 µM; stronger effect = higher value. In short, it runs like this:
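Compounds are added by online pintool to dye-loaded TRHR cells while fluorescence is recorded every second. A rise in calcium signal during the agonist read marks activation; a later 10 nM TRH addition (EC20) serves the separate enhancer mode.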

The target in experiment [28] is Galactokinase (Homo sapiens) (UniProt P51570). The experiment is described as follows: qHTS Validation Assay for Inhibitors of Human Galactokinase (GALK) (AID 493189). Also: 0% is about no effect. In short, it runs like this: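 Enzyme activity is inferred from ATP consumption: human GALK phosphorylates galactose (100 uM) using 35 uM ATP for 1 h at room temperature, and luciferase-based Kinase-Glo Plus reports unconsumed ATP.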

For experiment [29], the target named is Voltage-gated inwardly rectifying potassium channel KCNH2 (Homo sapiens) (UniProt Q12809). The experiment is described as follows: qHTS Assay for Small Molecule Inhibitors of the Human hERG Channel Activity (AID 588834).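 Also: potency is read from the fitted curve at half-maximal effect; lower thallium flux fluorescence means stronger hERG block; nearly all actives have a fitted effect of over 50% in size.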 Summed up: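 Homogeneous FluxOR thallium flux assay using hERG-expressing U2OS cells (BacMam). Compound treatment about 10 minutes preceded stimulation; reduced fluorescence taken as channel block.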

Experiment [30] concerns the target Catechol O-methyltransferase (Homo sapiens) (UniProt P21964). Description: Confirmatory Screen for Target Class Profiling of Small Molecule Inhibitors of Methyltransferases (AID 1745852). As to activity change, negative = inhibition: % is scaled to controls: 0 for no effect and ±100 for the full control effect. The note with it: MTase-Glo luminescence, SAH detection, recombinant enzyme; measured here: COMT max response; stronger effect = lower value.
In experiment [31] the target is Guanidinoacetate N-methyltransferase (Homo sapiens) (UniProt Q14353). Described as above. The note with it: activity change, negative = inhibition: at 57.3 µM (top of the series) unless noted.
Experiment [32] addresses Nicotinamide N-methyltransferase (Homo sapiens) (UniProt P40261). The experiment is described as above. Particulars: MTase-Glo luminescence, SAH detection, recombinant enzyme; measured here: NNMT max response; stronger effect = lower value.
Experiment [33] concerns the target Phenylethanolamine N-methyltransferase (Homo sapiens) (UniProt P11086). The description is as above. The note with it: MTase-Glo luminescence, SAH detection, recombinant enzyme; measured here: PNMT max response; stronger effect = lower value.

Inconclusive results are not listed. The source made the active and inactive calls. Unless noted, calls follow the shape of the dose curve; as a rule, active = well fitted curve in the direction sought with a large enough effect; inconclusive = small, poorly fitted or top-dose-only effect, or another doubt; inactive = no such curve, though single readings can be large; an effect the other way counts as inactive or inconclusive.

Voltage-gated inwardly rectifying potassium channel KCNH2 (Homo sapiens), sequence (Q12809 whole entry, looked up): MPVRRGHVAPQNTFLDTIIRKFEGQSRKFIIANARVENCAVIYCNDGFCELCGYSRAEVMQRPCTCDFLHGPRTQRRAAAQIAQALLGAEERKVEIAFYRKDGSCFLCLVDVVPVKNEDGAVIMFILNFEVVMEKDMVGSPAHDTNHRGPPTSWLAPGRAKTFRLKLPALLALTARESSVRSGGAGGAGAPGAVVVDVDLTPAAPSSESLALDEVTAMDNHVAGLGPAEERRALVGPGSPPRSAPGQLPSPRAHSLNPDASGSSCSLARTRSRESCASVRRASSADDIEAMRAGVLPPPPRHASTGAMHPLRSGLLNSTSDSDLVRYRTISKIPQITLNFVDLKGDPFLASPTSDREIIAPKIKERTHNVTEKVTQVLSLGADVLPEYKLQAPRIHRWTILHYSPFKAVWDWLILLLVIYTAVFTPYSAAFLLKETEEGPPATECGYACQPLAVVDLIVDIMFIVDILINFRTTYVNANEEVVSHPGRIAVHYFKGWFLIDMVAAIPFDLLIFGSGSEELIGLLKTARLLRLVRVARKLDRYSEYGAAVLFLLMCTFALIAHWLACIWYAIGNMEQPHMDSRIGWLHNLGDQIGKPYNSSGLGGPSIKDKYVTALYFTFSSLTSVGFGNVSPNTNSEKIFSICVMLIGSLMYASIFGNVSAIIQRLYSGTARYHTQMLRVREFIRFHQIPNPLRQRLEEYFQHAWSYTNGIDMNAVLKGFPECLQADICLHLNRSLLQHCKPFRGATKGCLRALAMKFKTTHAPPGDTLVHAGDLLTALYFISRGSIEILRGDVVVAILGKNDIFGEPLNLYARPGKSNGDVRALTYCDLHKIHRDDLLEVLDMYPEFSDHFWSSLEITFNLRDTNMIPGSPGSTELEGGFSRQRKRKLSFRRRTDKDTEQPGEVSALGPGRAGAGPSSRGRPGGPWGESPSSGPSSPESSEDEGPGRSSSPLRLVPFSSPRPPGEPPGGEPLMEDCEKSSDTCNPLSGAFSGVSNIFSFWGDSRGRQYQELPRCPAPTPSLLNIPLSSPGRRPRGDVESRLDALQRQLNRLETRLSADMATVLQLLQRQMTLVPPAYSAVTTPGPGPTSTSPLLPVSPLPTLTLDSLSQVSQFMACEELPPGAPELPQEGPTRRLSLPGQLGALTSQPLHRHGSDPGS
Glucocorticoid receptor (Homo sapiens), sequence (P04150 whole entry, looked up, the tested form may be a part): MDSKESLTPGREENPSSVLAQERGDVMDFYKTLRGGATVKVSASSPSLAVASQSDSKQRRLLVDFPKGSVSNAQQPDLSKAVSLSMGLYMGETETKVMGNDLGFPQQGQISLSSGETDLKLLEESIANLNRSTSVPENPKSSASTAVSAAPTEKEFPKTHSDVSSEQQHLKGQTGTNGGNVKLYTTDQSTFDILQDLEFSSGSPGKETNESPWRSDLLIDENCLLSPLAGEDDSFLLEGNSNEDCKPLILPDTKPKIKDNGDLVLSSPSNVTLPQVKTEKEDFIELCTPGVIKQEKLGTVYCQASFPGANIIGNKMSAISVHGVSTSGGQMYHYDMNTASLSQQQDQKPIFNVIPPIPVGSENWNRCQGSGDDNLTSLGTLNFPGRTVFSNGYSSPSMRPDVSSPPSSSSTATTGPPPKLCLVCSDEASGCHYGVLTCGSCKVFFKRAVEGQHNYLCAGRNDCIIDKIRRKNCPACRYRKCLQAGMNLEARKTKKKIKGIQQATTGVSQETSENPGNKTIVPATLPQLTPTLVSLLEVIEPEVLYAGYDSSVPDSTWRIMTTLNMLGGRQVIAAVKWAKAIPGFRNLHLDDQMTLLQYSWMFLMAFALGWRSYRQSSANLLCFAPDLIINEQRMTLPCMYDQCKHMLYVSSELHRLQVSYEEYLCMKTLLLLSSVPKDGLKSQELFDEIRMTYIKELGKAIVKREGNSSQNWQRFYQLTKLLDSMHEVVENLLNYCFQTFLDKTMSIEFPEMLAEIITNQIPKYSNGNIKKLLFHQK
Galactokinase (Homo sapiens), sequence (P51570 whole entry, looked up): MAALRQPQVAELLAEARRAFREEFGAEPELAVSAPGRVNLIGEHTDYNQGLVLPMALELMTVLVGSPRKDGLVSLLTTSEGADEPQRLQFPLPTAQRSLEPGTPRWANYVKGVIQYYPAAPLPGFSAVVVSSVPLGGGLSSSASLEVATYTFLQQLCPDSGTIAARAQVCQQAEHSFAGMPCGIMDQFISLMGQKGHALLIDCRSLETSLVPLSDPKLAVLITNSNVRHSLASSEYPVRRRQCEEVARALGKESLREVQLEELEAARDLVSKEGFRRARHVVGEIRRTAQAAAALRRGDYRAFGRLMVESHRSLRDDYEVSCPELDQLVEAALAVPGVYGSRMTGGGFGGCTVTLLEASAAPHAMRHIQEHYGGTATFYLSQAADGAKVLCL
3',5'-cyclic-AMP phosphodiesterase 4B (Homo sapiens), sequence (Q07343 whole entry, looked up): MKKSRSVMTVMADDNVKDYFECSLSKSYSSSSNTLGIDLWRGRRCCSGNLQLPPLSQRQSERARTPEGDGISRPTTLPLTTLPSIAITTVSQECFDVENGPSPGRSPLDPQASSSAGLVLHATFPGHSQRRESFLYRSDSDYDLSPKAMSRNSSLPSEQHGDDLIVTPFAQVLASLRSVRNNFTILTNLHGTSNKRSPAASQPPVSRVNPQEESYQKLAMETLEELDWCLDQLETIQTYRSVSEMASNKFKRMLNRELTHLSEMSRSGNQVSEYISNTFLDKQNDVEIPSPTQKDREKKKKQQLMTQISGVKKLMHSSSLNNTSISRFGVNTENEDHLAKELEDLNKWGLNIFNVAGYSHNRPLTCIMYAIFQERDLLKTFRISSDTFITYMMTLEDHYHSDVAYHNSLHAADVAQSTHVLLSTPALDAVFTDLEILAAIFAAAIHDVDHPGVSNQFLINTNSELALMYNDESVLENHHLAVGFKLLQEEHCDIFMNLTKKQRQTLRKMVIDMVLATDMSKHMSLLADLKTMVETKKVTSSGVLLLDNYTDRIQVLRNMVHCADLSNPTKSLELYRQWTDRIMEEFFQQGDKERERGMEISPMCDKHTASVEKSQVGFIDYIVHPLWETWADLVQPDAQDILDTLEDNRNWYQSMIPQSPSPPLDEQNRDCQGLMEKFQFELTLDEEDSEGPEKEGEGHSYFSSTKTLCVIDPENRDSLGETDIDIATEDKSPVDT
Catechol O-methyltransferase (Homo sapiens), sequence (P21964 whole entry, looked up): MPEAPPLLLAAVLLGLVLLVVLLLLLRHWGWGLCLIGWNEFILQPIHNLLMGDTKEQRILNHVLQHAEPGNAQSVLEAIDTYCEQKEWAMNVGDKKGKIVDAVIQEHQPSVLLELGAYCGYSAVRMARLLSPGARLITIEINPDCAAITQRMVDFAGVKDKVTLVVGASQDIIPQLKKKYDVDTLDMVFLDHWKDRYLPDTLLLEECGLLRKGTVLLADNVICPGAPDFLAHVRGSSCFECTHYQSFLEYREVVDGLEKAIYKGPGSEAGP
Pyruvate kinase PKM (Homo sapiens), sequence (P14618 whole entry, looked up): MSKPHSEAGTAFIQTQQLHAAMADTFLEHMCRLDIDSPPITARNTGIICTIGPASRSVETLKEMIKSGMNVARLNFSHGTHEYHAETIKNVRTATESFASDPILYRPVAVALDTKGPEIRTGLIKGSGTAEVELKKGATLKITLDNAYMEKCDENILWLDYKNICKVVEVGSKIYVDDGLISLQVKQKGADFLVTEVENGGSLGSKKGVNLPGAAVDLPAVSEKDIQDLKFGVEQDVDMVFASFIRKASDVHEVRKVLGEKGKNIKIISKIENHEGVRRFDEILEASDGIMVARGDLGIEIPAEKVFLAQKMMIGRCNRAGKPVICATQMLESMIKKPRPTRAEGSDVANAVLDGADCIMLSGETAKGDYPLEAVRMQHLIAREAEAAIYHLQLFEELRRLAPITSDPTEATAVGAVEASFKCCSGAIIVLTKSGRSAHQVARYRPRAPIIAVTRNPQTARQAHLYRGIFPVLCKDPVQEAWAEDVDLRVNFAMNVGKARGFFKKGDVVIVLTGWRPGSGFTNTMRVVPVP
Muscarinic acetylcholine receptor M1 (Rattus norvegicus), sequence (P08482 whole entry, looked up): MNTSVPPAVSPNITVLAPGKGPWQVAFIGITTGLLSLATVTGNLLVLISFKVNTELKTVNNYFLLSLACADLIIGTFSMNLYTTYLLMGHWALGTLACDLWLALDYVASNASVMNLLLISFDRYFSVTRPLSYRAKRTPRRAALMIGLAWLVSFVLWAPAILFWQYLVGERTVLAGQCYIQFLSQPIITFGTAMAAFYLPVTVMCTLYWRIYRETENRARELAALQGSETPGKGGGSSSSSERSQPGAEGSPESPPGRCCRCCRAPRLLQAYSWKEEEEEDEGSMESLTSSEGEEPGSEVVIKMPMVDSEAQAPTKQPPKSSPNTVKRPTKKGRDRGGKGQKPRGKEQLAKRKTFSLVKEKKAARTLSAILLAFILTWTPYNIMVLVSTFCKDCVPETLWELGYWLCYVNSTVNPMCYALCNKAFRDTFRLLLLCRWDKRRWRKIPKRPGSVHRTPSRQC
Cytochrome P450 2D6 (Homo sapiens), sequence (P10635 whole entry, looked up): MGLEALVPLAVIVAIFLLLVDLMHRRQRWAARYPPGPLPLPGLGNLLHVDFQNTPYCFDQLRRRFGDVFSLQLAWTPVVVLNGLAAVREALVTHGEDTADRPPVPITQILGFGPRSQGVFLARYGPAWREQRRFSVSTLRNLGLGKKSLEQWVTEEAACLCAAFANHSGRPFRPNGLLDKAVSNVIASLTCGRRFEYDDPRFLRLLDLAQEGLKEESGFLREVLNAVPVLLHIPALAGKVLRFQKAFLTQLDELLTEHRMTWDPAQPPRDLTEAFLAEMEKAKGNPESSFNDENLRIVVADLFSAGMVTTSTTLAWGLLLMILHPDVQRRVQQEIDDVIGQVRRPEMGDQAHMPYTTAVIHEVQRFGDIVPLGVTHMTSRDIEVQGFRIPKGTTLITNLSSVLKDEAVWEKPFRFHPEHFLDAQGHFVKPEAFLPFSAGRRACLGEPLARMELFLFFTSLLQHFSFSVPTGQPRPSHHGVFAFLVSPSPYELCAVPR

On to `Cc1cc(N)c2ccccc2[n+]1CCCCCCCCCCCCCC[n+]1c(C)cc(N)c2ccccc21`, for which the Potency result in [1], in experiment [4], in [5] and in [6] was “inactive” in each case. In addition, the activity change, negative = inhibition in experiment [2] is -82.1% [at 38 µM] (active). Besides, the Potency was > 46 µM (inactive) in experiment [3]; 7.94 µM (active) in [8]; 2.51 µM (active) in experiment [9]; 3.98 µM (active) in experiment [10]; 28.2 µM (active) in experiment [15]; 28.2 µM (active) in [17]. Also, the Potency in experiment [18] is 316 nM (active); in experiment [19] it was 316 nM (active); in experiment [20], 126 nM (active); in [21] it was 316 nM (active); in [22], 355 nM (active); in experiment [23] it was 141 nM (active). In addition, the Potency in experiment [24] is 316 nM (active); in [25], 39.8 µM (active); in experiment [29], 7.08 µM (active). For the same compound, the outcome in [7], in experiment [11], in experiment [12], in [13], in experiment [14] and in experiment [16] was “inactive” throughout. The outcome in experiment [26] and in [28] was “inactive” in each case. Further, the activation in experiment [27] was -0.125% (inactive).
For `CCn1cc(CN2CCCC23CCN(c2cc(C)nc4ccccc24)CC3)c(C)n1`, the figures for the activity in [30], in [32] and in experiment [33] were 3.11%, -3.44% and 6.12%, respectively. For the same compound, in experiment [31], the activity change, negative = inhibition is 4.01%.
